“And” between values parts separate entries of the source, which are not always exact repeats. Equal values may be shown once. Results filed as inconclusive are left out. The source made the active and inactive calls. Unless noted, calls come from the whole dose curve; as a rule, active = well fitted curve in the direction sought with a large enough effect; inconclusive = small, poorly fitted or top-dose-only effect, or another doubt; inactive = no such curve, though single readings can be large; an effect the other way counts as inactive or inconclusive.
Assays:
[1] = molecular target: Thyroid hormone receptor beta (Homo sapiens) (UniProt P10828); assay: qHTS assay for small molecule agonists of thyroid hormone receptor beta signaling (AID 588545; calls by dose curve;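 note: 0% = DMSO only and 100% = 10 nM T3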)
In short: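 TR-UAS-bla GripTite HEK 293 cells (2500/well, medium with 2% charcoal/dextran FBS) were treated in agonist mode for 18 h at 37 C, titrated. Beta-lactamase was read by CCF4 ratio after 2 h; normalized to 10 nM T3 (100%) and DMSO, Hill-fitted for EC50 and efficacy.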

[2] = qHTS assay for small molecule antagonists of retinoid X receptor alpha signaling (AID 588546; active = well fitted inhibition curve with a large enough effect in the signal ratio, with a control signal flat, not every such curve was filed as active; the % refers to the signal ratio;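 note: cells stimulated with 9-cis-retinoic acid as agonist; % is set by controls: 0 for no effect and ±100 for the full control effect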); conditions: HEK293T RXRa-UAS-bla, beta-lactamase ratio, antagonist mode; measured here: W530 green channel, cytotoxicity proxy
In short: (§1)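 Beta-lactamase reporter inhibition, read as CCF4 fluorescence ratio (ex 405, em 460/530 nm) after 2 h at RT. HEK293T UAS-bla cells, 2500/well, were stimulated with 9-cis-RA at 500 or 100 nM final alongside test compound for 18 h at 37 C.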

[3] = molecular target: Retinoic acid receptor RXR-alpha (Homo sapiens) (UniProt P19793); assay: as above; conditions: HEK293T RXRa-UAS-bla, beta-lactamase ratio, antagonist mode
In short: as §1

[4] = molecular target: Thyroid hormone receptor beta (Homo sapiens) (UniProt P10828); assay: qHTS assay for small molecule antagonists of thyroid hormone receptor beta signaling (AID 588547; active = well fitted inhibition curve with a large enough effect in the signal ratio, with a control signal flat, not every such curve was filed as active; the % refers to the signal ratio;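 note: cells stimulated with 0.4 nM T3 agonist during compound exposure; series mostly up to about 77 µM; % is set by controls: 0 for no effect and ±100 for the full control effect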); conditions: TR-UAS-bla HEK293, beta-lactamase ratio, antagonist mode, 18 h
In short: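 TR-UAS-bla GripTite HEK293 cells in 2% charcoal/dextran FBS medium were preincubated 4 h at 37 C, given compound (0.59 nM to 92 uM) plus 0.4 nM T3 (final) for 18 h, then CCF4 for 2 h at RT; Hill fit gave IC50.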

[5] = molecular target: Voltage-gated inwardly rectifying potassium channel KCNH2 (Homo sapiens) (UniProt Q12809); assay: qHTS Assay for Small Molecule Inhibitors of the Human hERG Channel Activity (AID 588834);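 note: top concentration of the series differs between compounds; % is set by controls: 0 for no effect and ±100 for the full control effect; lower thallium flux fluorescence means stronger hERG block; nearly all actives have a fitted effect of over 50% in size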
In short: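 U2OS cells transduced with hERG via BacMam (MOI ~100), plated 2000/well, loaded with FluxOR thallium dye, compound ~10 min, then stimulation buffer; fluorescence decrease read kinetically; AC50 from Hill fits.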

[6] = molecular target: Luciferin 4-monooxygenase (Photinus pyralis) (UniProt P08659); assay: Biochemical firefly luciferase enzyme assay for NPC (AID 624030);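 note: purified P. pyralis luciferase at 10 nM with luciferin and ATP substrate; series mostly up to about 59 µM; 0% = DMSO and -100% = full luciferase inhibition by PTC124 control; nearly all actives have a fitted effect of over 70% in size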
In short: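 Counter-screen for direct inhibition of the luciferase enzyme by approved-drug library compounds, run at 10 nM enzyme in 50 mM Tris acetate (final). Luminescence was read within 5 min of enzyme-buffer addition and normalized to PTC124 versus DMSO (0%).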

[7] = qHTS assay for small molecule agonists of the antioxidant response element (ARE) signaling pathway (AID 651741; active = well fitted activation curve with a large enough effect in the signal ratio; the % refers to the signal ratio; note: % of control where 0% means no effect)
In short: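 ARE-bla HepG2 cells (beta-lactamase reporter under ARE control) were plated at 2,000 cells/well, preincubated 5 h at 37 C/5% CO2, then treated with DMSO-dissolved compounds for 16 h at 37 C; LiveBLAzer B/G FRET substrate added, fluorescence read after 2 h at room temperature.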

[8] = qHTS assay for small molecule activators of the p53 signaling pathway (AID 651743; active = well fitted activation curve with a large enough effect in the signal ratio, not every such curve was filed as active; the % refers to the signal ratio; note: series mostly up to about 92 µM; % of control where 0% means no effect); conditions: HCT-116 p53RE-bla, beta-lactamase FRET ratio, 16 h; activation: stronger effect = higher value
In short: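 p53RE-bla HCT-116 cells with a stably integrated beta-lactamase reporter under p53 response elements were plated, rested 5 hours at 37 C/5% CO2, then exposed to compounds in DMSO for 16 hours at 37 C. LiveBLAzer B/G FRET substrate was read after 2 hours at room temperature.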

[9] = qHTS assay for small molecule activators of the nuclear factor-kappa B (NF-kB) signaling pathway (AID 651749; active = well fitted activation curve with a large enough effect in the signal ratio; the % refers to the signal ratio; note: series mostly up to about 77 µM; % of control where 0% means no effect); conditions: NF-kB-bla ME-180 cells, beta-lactamase FRET ratio, 16 h; activation: stronger effect = higher value
In short: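 ME-180 cells stably carrying a beta-lactamase reporter under an NF-kB response element were exposed to compound or DMSO vehicle for 16 hr at 37C, 5% CO2. Pathway activation was read by FRET, since reporter expression disrupts FRET.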

[10] = molecular target: Tumor necrosis factor (Homo sapiens) (UniProt P01375); assay: qHTS assay to identify small molecules that stimulate Tumor Necrosis Factor-alpha (TNF-alpha) secretion (AID 651757; active = well fitted curve in the direction sought with a large enough effect in the signal ratio; the % refers to the signal ratio; note: 0% is about no effect)
In short: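 THP-1 cells were exposed to compounds for 17 hrs at 37 C, after which secreted TNF-alpha was measured by homogeneous HTRF (TR-FRET) using cryptate- and XL665-labeled anti-TNF-alpha antibodies, read after 3 hr at room temperature.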

[11] = qHTS assay for environmental chemicals that activate the Aryl hydrocarbon Receptor (AhR) signaling pathway (AID 651777); conditions: 1A2-DRE human hepatoma cells, luciferase, 24 h; activation: stronger effect = higher value; note: % of control where 0% means no effect; nearly all actives have a fitted effect of over 15% in size
In short: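 Measured luciferase activity, read 30 min after One-Glo addition at room temperature, from human hepatoma cells bearing a dioxin response element–CYP1A2 promoter reporter and exposed to compound for 24 hr at 37 C.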

[12] = molecular target: Peroxisome proliferator-activated receptor alpha (Homo sapiens) (UniProt Q07869); assay: qHTS assay for small molecule agonists of the peroxisome proliferator-activated receptor alpha (PPARalpha) signaling pathway (AID 651778); conditions: PathHunter PPARalpha complementation, chemiluminescence, 6 h; stronger effect = higher value; note: % of control where 0% means no effect
In short: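 Cells plated at 2,000/well and held overnight at 37 C, 5% CO2, then compound added by pin tool for 6 hr; after PathHunter detection reagent and 60 min at room temperature, chemiluminescence from enzyme complementation was read.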

[13] = molecular target: Nuclear receptor ROR-gamma (Homo sapiens) (UniProt P51449); assay: qHTS assay for small molecule antagonists of the retinoid-related orphan receptor gamma (ROR-gamma) signaling pathway (AID 651802); note: series mostly up to about 92 µM; % is set by controls: 0 for no effect and ±100 for the full control effect; nearly all actives have a fitted effect of over 60% in size
In short: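 CHO cells carrying TET-inducible ROR-gamma and an ROR response element–luciferase reporter were exposed to compound, then induced with doxycycline. After 16hr at 37C, luminescence was read; lower signal indicates antagonism.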

[14] = qHTS assay for small molecule agonists of the antioxidant response element (ARE) signaling pathway measured by Nrf2-dependant transcriptional activity (AID 720636; active = well fitted curve in the direction sought with a large enough effect in the repeat runs; an effect the other way counts as inactive or inconclusive;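 note: HepG2 cells with an ARE-driven luciferase reporter; % of control where 0% means no effect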)
In short: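 In HepG2 cells engineered with an Nrf2-responsive luciferase gene, ARE induction was quantified as luminescence after 16 hr compound treatment at 37 C.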

[15] = qHTS assay for small molecule antagonists of the retinoid-related orphan receptor gamma (ROR-gamma) signaling pathway - cell viability counter screen (AID 720652; active = well fitted curve in the direction sought with a large enough effect in the repeat runs; an effect the other way counts as inactive or inconclusive;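 note: series mostly up to about 92 µM; compound exposure lasted 16 hr before ATP read; % is set by controls: 0 for no effect and ±100 for the full control effect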)
In short: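 Counter screen in CHO cells carrying TET-inducible ROR-gamma and an ROR response element-luciferase reporter; cells plated 5 hr, compound pinned, doxycycline added, then 16 hr at 37 C. Viability read as intracellular ATP by CellTiter-Glo luminescence.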

[16] = qHTS assay for small molecule agonists of the antioxidant response element (ARE) signaling pathway measured by Nrf2-dependant transcriptional activity - cell viability counter screen (AID 720653; active = well fitted curve in the direction sought with a large enough effect in the repeat runs; an effect the other way counts as inactive or inconclusive; note: % is set by controls: 0 for no effect and ±100 for the full control effect); conditions: ARE-bla HepG2 viability, CellTiter-Glo ATP luminescence, 16 h; max response: stronger effect = lower value
In short: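 ARE-bla HepG2 cells (2,000/well) rested 5 hrs at 37C/5% CO2, then exposed to compounds in DMSO for 16 hrs. Viability was read in the same wells as intracellular ATP by luminescence, 30 min at room temperature after reagent addition.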

[17] = qHTS assay for cell viability of HEK293 cells (AID 743288); conditions: ATP luminescence (CellTiter-Glo), 18 h; max response: stronger effect = lower value; note: % is set by controls: 0 for no effect and ±100 for the full control effect; nearly all actives have a fitted effect of over 50% in size
In short: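 Parental HEK293 cells were seeded at 2,000 cells/well, rested at least 5 h at 37 C, then exposed to compounds in DMSO for 18 h at 37 C. Viability was read as ATP-dependent luciferase luminescence after 30 min at room temperature.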

[18] = qHTS assay for cell viability of the p53RE-bla HCT-116 cell line (AID 743292); note: % is set by controls: 0 for no effect and ±100 for the full control effect; nearly all actives have a fitted effect of over 55% in size
In short: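 Intracellular ATP of p53RE-bla HCT-116 cells measured by luciferase luminescence following 16 h compound incubation at 37 C; DMSO-only wells served as vehicle controls.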

[19] = P-glycoprotein substrates identified in KB-8-5-11 adenocarcinoma cell line, qHTS therapeutic library screen (AID 1346987); note: series mostly up to about 44 µM; % is set by controls: 0 for no effect and ±100 for the full control effect; nearly all actives have a fitted effect of over 65% in size
In short: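 KB-8-5-11: colchicine-selected sub-line of KB-3-1 over-expressing P-gp; assay medium lacked colchicine. 72 h drug exposure at 37 degree C, CellTiter-Glo.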

[20] = molecular target: Cytochrome P450 2D6 (Homo sapiens) (UniProt P10635); assay: Cytochrome P450 family 2 subfamily D member 6 (CYP2D6) small molecule antagonists: luciferase biochemical (cell-free) qHTS assay (AID 1645840; active = well fitted curve in the direction sought with a large enough effect in the repeat runs; an effect the other way counts as inactive or inconclusive; note: series mostly up to about 57 µM; % is set by controls: 0 for no effect and ±100 for the full control effect; nearly all actives have a fitted effect of over 55% in size)
In short: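 P450-Glo luminescent screen: recombinant CYP2D6 enzyme–proluciferin substrate mix preincubated with compound 10 min at room temperature, then NADPH regeneration added for 1 h at room temperature. Detection reagent added for 20 min; luciferin light read as relative luminescence units.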

[21] = molecular target: Cytochrome P450 2C9 (Homo sapiens) (UniProt P11712); assay: Cytochrome P450 family 2 subfamily C member 9 (CYP2C9) small molecule antagonists: luciferase biochemical (cell-free) qHTS assay (AID 1645842; active = well fitted curve in the direction sought with a large enough effect in the repeat runs; an effect the other way counts as inactive or inconclusive; note: series mostly up to about 57 µM; % is set by controls: 0 for no effect and ±100 for the full control effect; nearly all actives have a fitted effect of over 55% in size)
In short: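 Luminescence, after 20 min with luciferin detection reagent, reflected CYP2C9 turnover during a 1 h NADPH-driven reaction at 37C. Enzyme-substrate mix contained 0.4% bovine serum albumin and was preincubated with compound 10 min at room temperature.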

KB-3-1 = assay: Cytotoxic Profiling of Annotated Libraries Using Quantitative High-Throughput Screening (AID 1296008); conditions: Five cell lines viability, CellTiter-Glo ATP luminescence, 48-72 h; max response: stronger effect = lower value; note: % is set by controls: 0 for no effect and ±100 for the full control effect; nearly all actives have a fitted effect of over 60% in size
In short: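 Compounds were pin-transferred onto cells and incubated 48 or 72 hr at 37 degree Celsius, 95% humidity. CellTiter-Glo was added, plates sat 10 min at room temperature, then ATP-coupled luminescence was imaged as the viability read-out.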

[22] = molecular target: Nuclear receptor subfamily 1 group I member 2 (Rattus norvegicus) (UniProt Q9R1A7); assay: qHTS assay for small molecule activators of the rat pregnane X receptor (rPXR) signaling pathway (AID 651751; call rule not given here; note: 0% is about no effect); conditions: rPXR reporter cells, luciferase (One-Glo), 24 h
[23] = qHTS assay for small molecule activators of the human pregnane X receptor (PXR) signaling pathway (AID 720659; call rule not given here; note: 0% is about no effect)

Chain of Thyroid hormone receptor beta (Homo sapiens) (P10828 whole entry, looked up): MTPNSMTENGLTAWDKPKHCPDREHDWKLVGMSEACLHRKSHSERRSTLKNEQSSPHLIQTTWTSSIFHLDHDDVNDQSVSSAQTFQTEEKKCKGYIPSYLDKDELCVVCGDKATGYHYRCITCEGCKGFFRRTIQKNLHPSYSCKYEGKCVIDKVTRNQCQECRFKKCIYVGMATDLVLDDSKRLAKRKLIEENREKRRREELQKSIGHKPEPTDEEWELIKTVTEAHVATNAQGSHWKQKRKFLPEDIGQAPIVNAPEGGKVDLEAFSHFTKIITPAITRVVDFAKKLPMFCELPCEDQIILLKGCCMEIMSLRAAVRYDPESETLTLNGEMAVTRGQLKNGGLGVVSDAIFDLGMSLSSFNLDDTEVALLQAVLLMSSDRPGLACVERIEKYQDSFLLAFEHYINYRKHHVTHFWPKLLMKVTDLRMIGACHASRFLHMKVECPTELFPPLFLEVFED
Chain of Nuclear receptor subfamily 1 group I member 2 (Rattus norvegicus) (Q9R1A7 whole entry, looked up): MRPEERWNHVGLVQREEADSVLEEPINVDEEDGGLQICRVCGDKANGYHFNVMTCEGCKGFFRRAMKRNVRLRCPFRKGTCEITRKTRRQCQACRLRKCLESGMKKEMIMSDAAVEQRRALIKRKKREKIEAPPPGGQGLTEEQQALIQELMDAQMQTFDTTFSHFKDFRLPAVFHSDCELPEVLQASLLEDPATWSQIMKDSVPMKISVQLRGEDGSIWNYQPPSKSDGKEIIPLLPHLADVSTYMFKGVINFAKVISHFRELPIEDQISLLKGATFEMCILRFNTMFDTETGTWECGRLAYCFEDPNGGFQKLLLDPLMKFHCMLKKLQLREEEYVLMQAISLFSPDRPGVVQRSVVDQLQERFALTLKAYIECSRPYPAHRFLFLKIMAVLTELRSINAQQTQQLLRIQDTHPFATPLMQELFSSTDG
Chain of Peroxisome proliferator-activated receptor alpha (Homo sapiens) (Q07869 whole entry, looked up): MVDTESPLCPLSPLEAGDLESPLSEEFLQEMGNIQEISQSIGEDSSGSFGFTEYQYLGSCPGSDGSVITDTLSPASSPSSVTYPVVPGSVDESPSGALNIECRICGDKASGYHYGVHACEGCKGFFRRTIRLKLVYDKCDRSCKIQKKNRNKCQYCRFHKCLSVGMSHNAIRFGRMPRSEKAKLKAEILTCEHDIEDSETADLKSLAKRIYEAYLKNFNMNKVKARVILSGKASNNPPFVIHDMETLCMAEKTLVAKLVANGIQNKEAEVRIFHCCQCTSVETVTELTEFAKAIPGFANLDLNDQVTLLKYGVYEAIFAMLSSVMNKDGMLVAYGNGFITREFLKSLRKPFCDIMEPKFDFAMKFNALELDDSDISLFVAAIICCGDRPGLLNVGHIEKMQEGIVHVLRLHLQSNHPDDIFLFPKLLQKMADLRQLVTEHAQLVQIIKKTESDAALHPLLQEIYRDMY
Chain of Nuclear receptor ROR-gamma (Homo sapiens) (P51449 whole entry, looked up): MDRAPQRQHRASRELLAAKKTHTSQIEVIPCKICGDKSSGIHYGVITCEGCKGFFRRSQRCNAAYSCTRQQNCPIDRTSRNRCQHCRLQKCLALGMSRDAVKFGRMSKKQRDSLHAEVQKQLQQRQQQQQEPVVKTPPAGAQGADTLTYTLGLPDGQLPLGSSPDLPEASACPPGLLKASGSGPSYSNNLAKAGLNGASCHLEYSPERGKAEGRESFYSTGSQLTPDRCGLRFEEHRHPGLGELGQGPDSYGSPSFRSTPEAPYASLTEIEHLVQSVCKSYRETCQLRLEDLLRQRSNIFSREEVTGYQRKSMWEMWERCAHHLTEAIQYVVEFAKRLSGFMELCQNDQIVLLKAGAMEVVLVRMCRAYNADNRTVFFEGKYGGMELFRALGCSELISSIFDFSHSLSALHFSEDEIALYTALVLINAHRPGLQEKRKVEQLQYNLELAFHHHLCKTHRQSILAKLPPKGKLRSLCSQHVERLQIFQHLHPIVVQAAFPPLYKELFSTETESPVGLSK
Chain of Voltage-gated inwardly rectifying potassium channel KCNH2 (Homo sapiens) (Q12809 whole entry, looked up): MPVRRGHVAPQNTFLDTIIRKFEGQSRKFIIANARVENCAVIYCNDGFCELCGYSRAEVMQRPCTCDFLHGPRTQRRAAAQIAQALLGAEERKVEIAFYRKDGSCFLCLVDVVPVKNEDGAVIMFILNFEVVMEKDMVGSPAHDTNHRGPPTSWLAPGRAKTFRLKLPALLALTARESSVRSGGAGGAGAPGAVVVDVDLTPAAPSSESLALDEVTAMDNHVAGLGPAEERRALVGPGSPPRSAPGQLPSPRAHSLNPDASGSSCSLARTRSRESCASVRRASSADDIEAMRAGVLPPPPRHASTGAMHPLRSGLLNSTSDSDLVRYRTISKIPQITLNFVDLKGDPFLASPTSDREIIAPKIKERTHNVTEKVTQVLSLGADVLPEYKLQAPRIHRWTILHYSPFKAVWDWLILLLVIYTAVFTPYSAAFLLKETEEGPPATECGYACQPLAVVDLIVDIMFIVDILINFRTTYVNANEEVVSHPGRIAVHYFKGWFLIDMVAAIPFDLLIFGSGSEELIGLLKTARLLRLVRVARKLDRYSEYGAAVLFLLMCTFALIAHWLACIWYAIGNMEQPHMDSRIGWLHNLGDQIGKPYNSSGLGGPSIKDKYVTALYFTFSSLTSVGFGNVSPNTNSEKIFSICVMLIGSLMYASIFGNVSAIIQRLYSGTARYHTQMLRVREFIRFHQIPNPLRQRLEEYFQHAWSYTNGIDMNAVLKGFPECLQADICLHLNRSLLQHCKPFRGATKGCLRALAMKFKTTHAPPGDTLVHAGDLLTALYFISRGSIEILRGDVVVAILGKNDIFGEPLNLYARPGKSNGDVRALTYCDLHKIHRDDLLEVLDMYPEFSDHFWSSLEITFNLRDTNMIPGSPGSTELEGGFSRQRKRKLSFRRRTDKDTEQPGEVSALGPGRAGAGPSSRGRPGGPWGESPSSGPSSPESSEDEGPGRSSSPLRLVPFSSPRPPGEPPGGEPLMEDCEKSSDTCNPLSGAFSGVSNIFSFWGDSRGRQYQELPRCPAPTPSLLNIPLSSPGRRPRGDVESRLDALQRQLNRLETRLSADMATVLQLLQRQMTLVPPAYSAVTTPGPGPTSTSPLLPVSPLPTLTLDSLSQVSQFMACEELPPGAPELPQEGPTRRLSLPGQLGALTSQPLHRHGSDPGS
Chain of Cytochrome P450 2C9 (Homo sapiens) (P11712 whole entry, looked up): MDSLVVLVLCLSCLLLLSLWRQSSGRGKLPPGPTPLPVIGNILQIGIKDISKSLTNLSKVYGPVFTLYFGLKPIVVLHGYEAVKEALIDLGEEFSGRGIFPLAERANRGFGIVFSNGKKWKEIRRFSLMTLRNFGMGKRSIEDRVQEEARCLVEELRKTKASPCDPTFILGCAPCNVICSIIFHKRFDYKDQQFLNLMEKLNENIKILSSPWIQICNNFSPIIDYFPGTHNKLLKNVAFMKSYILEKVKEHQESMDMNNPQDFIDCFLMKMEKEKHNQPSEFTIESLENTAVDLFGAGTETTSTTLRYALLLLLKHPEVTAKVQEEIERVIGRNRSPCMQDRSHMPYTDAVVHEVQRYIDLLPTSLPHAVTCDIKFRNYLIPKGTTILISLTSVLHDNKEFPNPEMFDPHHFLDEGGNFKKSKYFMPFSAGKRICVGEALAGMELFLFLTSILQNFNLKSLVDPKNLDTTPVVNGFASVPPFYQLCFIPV
Chain of Retinoic acid receptor RXR-alpha (Homo sapiens) (P19793 whole entry, looked up): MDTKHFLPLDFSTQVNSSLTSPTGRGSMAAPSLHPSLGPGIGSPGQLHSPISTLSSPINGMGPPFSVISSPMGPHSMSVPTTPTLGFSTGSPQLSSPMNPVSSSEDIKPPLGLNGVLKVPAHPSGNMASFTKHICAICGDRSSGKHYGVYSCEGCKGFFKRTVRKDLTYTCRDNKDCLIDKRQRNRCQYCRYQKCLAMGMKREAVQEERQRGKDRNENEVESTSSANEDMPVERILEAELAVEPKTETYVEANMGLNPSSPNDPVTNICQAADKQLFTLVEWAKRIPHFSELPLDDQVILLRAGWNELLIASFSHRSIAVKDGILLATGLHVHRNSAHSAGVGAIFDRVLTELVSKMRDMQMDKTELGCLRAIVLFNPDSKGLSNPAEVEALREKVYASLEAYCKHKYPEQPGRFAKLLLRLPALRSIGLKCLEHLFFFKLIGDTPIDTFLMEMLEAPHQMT
Chain of Cytochrome P450 2D6 (Homo sapiens) (P10635 whole entry, looked up): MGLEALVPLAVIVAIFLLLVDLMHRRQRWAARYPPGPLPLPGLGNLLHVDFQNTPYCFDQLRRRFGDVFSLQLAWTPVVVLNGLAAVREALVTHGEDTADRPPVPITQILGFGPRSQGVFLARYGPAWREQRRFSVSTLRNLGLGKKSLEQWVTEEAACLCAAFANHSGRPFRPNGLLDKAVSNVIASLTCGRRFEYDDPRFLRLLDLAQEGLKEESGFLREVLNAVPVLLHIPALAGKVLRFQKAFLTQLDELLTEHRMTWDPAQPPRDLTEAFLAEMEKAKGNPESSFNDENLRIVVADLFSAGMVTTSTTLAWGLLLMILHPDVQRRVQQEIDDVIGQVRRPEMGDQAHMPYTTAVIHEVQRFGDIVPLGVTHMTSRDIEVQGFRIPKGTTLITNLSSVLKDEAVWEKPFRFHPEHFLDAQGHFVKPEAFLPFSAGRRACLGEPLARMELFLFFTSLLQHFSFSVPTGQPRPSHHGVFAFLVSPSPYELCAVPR
Chain of Tumor necrosis factor (Homo sapiens) (P01375 whole entry, looked up): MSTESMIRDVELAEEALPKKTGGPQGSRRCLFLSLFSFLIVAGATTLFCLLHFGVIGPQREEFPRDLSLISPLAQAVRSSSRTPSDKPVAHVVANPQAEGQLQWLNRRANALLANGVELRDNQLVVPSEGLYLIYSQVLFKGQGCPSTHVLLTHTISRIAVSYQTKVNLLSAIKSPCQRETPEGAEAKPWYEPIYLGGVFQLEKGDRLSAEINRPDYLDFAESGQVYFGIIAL

COC(=O)c1ccccc1C(=O)OC
inactive: Potency [1] | max response [3] 2.81% | activity change % (negative = inhibition) [4] 0.995% and 14.6% | Potency [5] | Potency [6] | Potency [7] | activation [8] -1.52% and -1.95% | activation [9] -0.143% and 1.34% | outcome [10] | activation [11] 1.37% and 0.566% | max response [12] 0.0123% and 4.21% | Potency [13] | Potency [14] | outcome [15] | max response [16] 8.24% and 6.8% | max response [17] -1.85% and 5.33% | outcome [18] | Potency [19] | Potency [20] | Potency [21] | max response (KB-3-1) 3.72% | max response [22] 5.6% and 2.87% | outcome [23]
-2.9%: max response [2]

Source: PubChem BioAssay (NCATS)
